The campaign covered roughly 310,000 compounds. About 14,000 (4.5%) showed an effect of 50% or more. Effects have a minus sign here. Shown is part of a subset that was picked to be rich in strong results.
What follows are compounds tested against human ether-à-go-go-related gene (hERG) potassium channel (human, UniProt Q12809) (assay: primary screen, population patch clamp on CHO cells stably expressing hERG; higher = less effect of the substance).
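Further: peak tail current of the secondary pulse compared with the same well before compound.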

Sequence of human ether-à-go-go-related gene (hERG) potassium channel (Q12809 whole entry, looked up): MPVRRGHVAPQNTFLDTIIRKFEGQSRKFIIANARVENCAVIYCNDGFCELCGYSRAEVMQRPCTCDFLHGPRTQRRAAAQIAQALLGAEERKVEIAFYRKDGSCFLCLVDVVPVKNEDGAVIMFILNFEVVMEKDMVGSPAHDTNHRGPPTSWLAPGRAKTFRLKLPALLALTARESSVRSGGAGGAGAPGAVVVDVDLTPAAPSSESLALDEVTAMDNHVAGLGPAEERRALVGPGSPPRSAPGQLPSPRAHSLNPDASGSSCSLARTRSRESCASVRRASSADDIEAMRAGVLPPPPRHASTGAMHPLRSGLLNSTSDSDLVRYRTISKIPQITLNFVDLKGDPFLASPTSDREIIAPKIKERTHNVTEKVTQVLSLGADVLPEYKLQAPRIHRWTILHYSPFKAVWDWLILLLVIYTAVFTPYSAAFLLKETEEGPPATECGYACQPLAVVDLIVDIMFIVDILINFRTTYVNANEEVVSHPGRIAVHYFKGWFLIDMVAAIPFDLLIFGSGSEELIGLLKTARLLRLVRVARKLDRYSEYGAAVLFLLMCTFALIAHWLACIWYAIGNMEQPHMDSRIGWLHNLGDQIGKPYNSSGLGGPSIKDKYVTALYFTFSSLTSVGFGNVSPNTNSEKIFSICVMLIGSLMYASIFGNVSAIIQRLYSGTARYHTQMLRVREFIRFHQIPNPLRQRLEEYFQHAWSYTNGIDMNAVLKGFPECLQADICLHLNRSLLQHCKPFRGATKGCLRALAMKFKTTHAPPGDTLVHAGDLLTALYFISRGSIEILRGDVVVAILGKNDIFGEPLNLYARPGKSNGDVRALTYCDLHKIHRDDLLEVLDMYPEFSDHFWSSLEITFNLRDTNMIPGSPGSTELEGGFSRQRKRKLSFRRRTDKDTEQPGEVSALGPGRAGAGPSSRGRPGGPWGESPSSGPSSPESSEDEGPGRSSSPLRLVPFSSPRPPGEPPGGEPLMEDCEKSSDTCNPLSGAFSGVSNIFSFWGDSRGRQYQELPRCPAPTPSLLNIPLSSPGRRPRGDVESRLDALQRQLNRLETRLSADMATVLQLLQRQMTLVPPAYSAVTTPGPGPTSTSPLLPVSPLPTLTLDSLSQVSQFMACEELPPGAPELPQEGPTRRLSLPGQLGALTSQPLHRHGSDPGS

| SMILES | hERG current change (%, negative = inhibition) at 10uM [%] |
| --- | --- |
| CC(C)c1ccccc1OCCNC(=O)c1cncc(Br)c1 | -60.6 |
| COc1ccc(-c2nc3c(=O)n(C)c(=O)[nH]c3n2CCc2ccccc2)cc1 | 22.1 |
| CCOC(=O)N1CCN(C(=O)CCC2CCCC2)CC1 | 9.89 |
| O=C(CNC(=O)c1ccc(OC(F)F)cc1)NCC1CCCO1 (stereo not shown) | 2.87 |
| Cc1ccc(Cl)cc1N1CCN(Cc2cc3c(cc2O)CCC3)CC1 | 4.92 |
| Cc1ccc(OCCOCCNC(C)C)c(Br)c1.O=C(O)C(=O)O | -18.3 |
| C/C(=N\NC(=S)NC1CCCCC1)c1c(F)cccc1F | -35 |
| Fc1ccccc1CN1CCN(c2ccc(Cl)cc2)CC1 | 1.71 |
| O=C1c2ccccc2-c2c1cccc2C(=O)N1CCCCCC1 | 0.506 |
| CCC1CCCCN1CCCNC(=O)c1csc2c1CCCCC2 (stereo not shown) | -56.7 |
| OCC1(CCCc2ccccc2)CCN(Cc2cc(F)ccc2F)CC1 | -69.5 |
| O=c1c2ccccc2nc2c3ccccc3c(NCCO)nn12 | -7.34 |
| CC1CC(C)CN(C(=O)Cn2cc(C=O)c3ccccc32)C1 (stereo not shown) | -4.11 |
| O=C(c1ccc2ccccc2n1)N1CCN(c2ccccc2O)CC1 | -0.197 |
| COc1ccc(Br)cc1CN1CCN(CCO)CC1 | -0.9 |
| CN1CCCN(C(=O)/C=C/c2ccc(F)cc2)CC1 | -23.7 |
| CCOC(=O)c1cc2c(=O)n3cccc(C)c3nc2n(CC(C)C)c1=NC(=O)c1ccco1 | -69.7 |
| CCN(CC)CCN(C(=O)c1ccc2c(c1)CCCC2)c1nc2ccc(C)cc2s1.Cl | 10.1 |
| Cc1cccc(NC(=O)CN(C)S(=O)(=O)c2ccc(-c3ccc(=O)[nH]n3)s2)c1C | -19.9 |
| CCc1ccc(CN2CCC(n3nccc3NC(=O)c3cccc(F)c3)CC2)cc1 | -75.3 |
| CCOC(=O)c1cc(C#N)c(N2CCNCC2)nc1C(F)(F)F | -12.3 |
| CCc1nn(CC(=O)NCCCN2CCOCC2)c(=O)c2cc3sccc3n12 | 16.2 |
| COc1ccccc1C(CNC(=O)CNC(=O)c1ccc(Cl)c(Cl)c1)N1CCCC1 (stereo not shown) | -32.9 |

| SMILES | hERG current change (%, negative = inhibition) at 10uM [%] |
| --- | --- |
| CC(C)n1cc(CN2CCN(CCc3ccccc3)C(CCO)C2)cn1 (stereo not shown) | -53.4 |
| CCN1C(=O)C(CC(=O)Nc2ccc(OC)cc2)N(CCc2ccc(OC)cc2)C1=S (stereo not shown) | -1.17 |
| COc1ccccc1Cc1noc(COc2cccc(C)c2C)n1 | 3.03 |
| COCCCn1c(C(=O)N2CC(C)OC(C)C2)cc2c(=O)n3cccc(C)c3nc21 (stereo not shown) | 0.735 |
| CCOc1ccccc1CN1CCN(C2CCSCC2)CC1CCO (stereo not shown) | -25.9 |
| O=C1CC(N2CCN(c3ccccn3)CC2)C(=O)N1c1ccc(F)cc1 (stereo not shown) | 14.7 |
| COc1ccc(S(=O)(=O)Nc2ccc3c(c2)n(C)c(=O)n3C)cc1C | 2.39 |
| CC1CN(CC(=O)Nc2cccc(C(=O)Nc3cccc(C(F)(F)F)c3)c2)CC(C)O1 (stereo not shown) | -54.3 |
| COCCn1c(C(C)C)nc2oc3ccccc3c(=O)c2c1=O | 3.05 |
| O=C(CN1CCN(Cc2ccccc2)CC1)N/N=C/c1cccs1 | -22.9 |
| CN(C)S(=O)(=O)c1ccc(N/C=C(\[N+](=O)[O-])S(=O)(=O)c2ccccc2)cc1 | 15.2 |
| NS(=O)(=O)c1ccc(CCNC(=O)CCCCCNc2nc(=S)[nH]c3ccccc23)cc1 | 24.4 |
| Cc1ccc(C(=O)N2CCN(c3ccc(C(F)(F)F)cn3)CC2)cc1 | -0.62 |
| COc1ccc(N2CC(C(=O)N3CCC(c4nc5ccccc5[nH]4)CC3)CC2=O)cc1 (stereo not shown) | -19.3 |
| N#Cc1ccc(OCC(=O)OCC(=O)Nc2cc(C(F)(F)F)ccc2N2CCOCC2)cc1 | -57.7 |
| O=C(NCc1ccc(F)cc1)c1cc(S(=O)(=O)N2CCOCC2)ccc1F | -20.6 |
| CCOC(=O)C1(Cc2ccccc2)CCCN(Cc2ccncc2)C1 (stereo not shown) | -17.4 |
| CCN(CC)S(=O)(=O)c1ccc(NC2CCN(Cc3ccccc3)CC2)nc1 | -57.9 |
| Cc1cc(C#N)c(C)n1-c1cc(S(=O)(=O)N2CCOCC2)ccc1N1CCCC1 | -14.3 |
| O=C(Nc1ccc(Cl)c(C(F)(F)F)c1)NC1CC2CCCC(C1)N2C1CC1 (stereo not shown) | -10.1 |
| O=C(NCCc1ccc(Cl)cc1)c1cc(-c2ccncc2)nc2ccccc12 | 4.23 |
| COc1ccc(Cl)cc1NC(=S)N1CCC(c2ccc(C)cc2)C1 (stereo not shown) | -1.95 |
| CCOC(=O)C1(CCc2ccccc2)CCN(Cc2cccc3cnccc23)CC1 | -69.6 |
